The values that follow come from PubChem BioAssay (NCI).

Some test systems named below: NCI-H23 lung; NCI-H226 lung; NCI-H322M lung; HOP-62 NSCLC; NCI-H460 lung; HOP-92 NSCLC; NCI-H522 lung; A549/ATCC NSCLC; 786-0 renal; COLO 205 colon; DU-145 prostate; K-562 leukemia; MALME-3M melanoma; MDA-MB-231 breast; RXF 393 renal; SF-268 CNS; SF-295 CNS; SF-539 CNS; UACC-257 melanoma; M14 melanoma.
Experiment in all cases: NCI-60 one-dose screen, 48 h (100 = growth as untreated, 0 = no growth, -100 = all killed)
What all share (settings): 10 µM unless noted

“And” between values parts separate entries of the source, which are not always exact repeats. Identical values can stand only once. This is part of a sample that, as a whole, favours compounds with a hit. Of some 83,000 tested, about 20% had one in any assay.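 Compound tested at a single concentration for 48 hours in 96-well plates; a percent growth value below 10 was scored as active.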 A number with no mark means an inactive call. The source made the active and inactive calls.

Take `CS(=O)(=O)OCC1NC(=O)C(COS(C)(=O)=O)NC1=O` (stereo not given): the growth is 84% and 88.5% in the test with NCI-H23 lung; 96.2% and 99.2% in the test with NCI-H226 lung; 98.8% and 103% with NCI-H322M lung; 106% and 118% in the test with HOP-62 NSCLC; 102% and 95.9% in the test on NCI-H460 lung; 96.4% and 104% with HOP-92 NSCLC. Besides, the growth is 51.3% and 50.6% with NCI-H522 lung; 78.3% and 96.4% with A549/ATCC NSCLC; 97.8% and 99.1% in the test on 786-0 renal; 128% and 135% in the test with COLO 205 colon; 111% and 102% with DU-145 prostate; 81.6% and 104% in the test on K-562 leukemia. The growth was 98.1% and 103% in the test with MALME-3M melanoma; 108% and 104% with MDA-MB-231 breast; 83.2% and 100% in the test on RXF 393 renal; 113% and 60.2% with SF-268 CNS; 133% and 102% in the test on SF-295 CNS; 106% and 97.9% in the test with SF-539 CNS. The growth in the test on UACC-257 melanoma is 75.5% and 116%; with M14 melanoma, 91.8% and 93.5%.

`N#CC(=S)Nc1ccc(Cl)c(Cl)c1`: the growth in the test with NCI-H23 lung was 3.93% (active); with NCI-H226 lung, 9.29% (active); in the test with NCI-H322M lung it was -3.76% (active); in the test on HOP-62 NSCLC, 24.3%; in the test with NCI-H460 lung, 9.12% (active); in the test on HOP-92 NSCLC it was -15.6% (active). The growth in the test with NCI-H522 lung was -14% (active); in the test on A549/ATCC NSCLC, 15.6%; in the test with 786-0 renal, 14.2%; with COLO 205 colon, -22% (active); with DU-145 prostate it was 18.6%; in the test with K-562 leukemia, 16.1%. Further, the growth in the test on MALME-3M melanoma was -13.4% (active); with MDA-MB-231 breast it was -4.8% (active); in the test with RXF 393 renal, 13%; with SF-268 CNS it was 11%; in the test with SF-295 CNS it was -0.242% (active); in the test on SF-539 CNS, 8.61% (active). Further, the growth in the test on UACC-257 melanoma is -6.42% (active); in the test with M14 melanoma, 26.1%.

Consider `O=[N+]([O-])c1cccc2ccc(N/N=C/c3ccccc3O)nc12`, for which the growth with NCI-H23 lung was 72.4% and 98.3%; with NCI-H226 lung it was 83.4% and 99.5%; in the test on NCI-H322M lung it was 88.2% and 94.8%; in the test on HOP-62 NSCLC, 85% and 97.9%; with NCI-H460 lung it was 91.9% and 98.4%; with HOP-92 NSCLC, 67.7% and 77.7%. Besides, the growth with NCI-H522 lung is 78.6% and 89.2%; in the test on A549/ATCC NSCLC, 97.3% and 90.9%; in the test on 786-0 renal, 102% and 85.9%; in the test on COLO 205 colon, 68.1% and 111%; in the test on DU-145 prostate, 88.7% and 107%; with K-562 leukemia it was 19.9% and 49.1%. The growth in the test on MALME-3M melanoma is 96.2% and 100%; in the test with MDA-MB-231 breast, 72.6% and 84.5%; in the test with RXF 393 renal, 84.6%; in the test on SF-268 CNS, 106% and 99.2%; in the test on SF-295 CNS, 104% and 102%; in the test on SF-539 CNS, 90.9% and 101%. For the same compound, the growth in the test with UACC-257 melanoma was 92.1% and 85.4%; in the test with M14 melanoma, 88.9% and 107%.

`Cc1c(Cl)cc(Cl)c(N)c1Cl`: the growth with NCI-H23 lung was 103%; with NCI-H226 lung it was 102%; with NCI-H322M lung, 115%; in the test with HOP-62 NSCLC, 107%; with NCI-H460 lung, 105%; in the test on HOP-92 NSCLC, 76.9%. In addition, the growth is 97.4% with NCI-H522 lung; 107% with A549/ATCC NSCLC; 109% in the test on 786-0 renal; 108% in the test on COLO 205 colon; 121% in the test on DU-145 prostate; 106% in the test on K-562 leukemia. Moreover, the growth in the test with MALME-3M melanoma is 109%; with MDA-MB-231 breast, 98.9%; with RXF 393 renal, 108%; in the test with SF-268 CNS it was 104%; with SF-295 CNS it was 102%; in the test with SF-539 CNS it was 96.4%. The growth was 106% in the test with UACC-257 melanoma and 105% with M14 melanoma.

`COCCCNC1=C(C#N)C(=O)NC(c2cccs2)S1` (stereo not given): the growth is 104% with NCI-H23 lung; 98.4% with NCI-H226 lung; 95.4% in the test with NCI-H322M lung; 99.9% in the test with HOP-62 NSCLC; 99.2% in the test with NCI-H460 lung; 107% with HOP-92 NSCLC. Further, the growth was 127% with NCI-H522 lung; 103% with A549/ATCC NSCLC; 106% in the test on 786-0 renal; 110% with COLO 205 colon; 107% in the test on DU-145 prostate; 153% with K-562 leukemia. For the same compound, the growth is 104% in the test with MALME-3M melanoma; 106% with MDA-MB-231 breast; 96.9% with RXF 393 renal; 104% with SF-268 CNS; 96.4% in the test on SF-295 CNS; 85.2% with SF-539 CNS. The growth was 111% with UACC-257 melanoma and 110% with M14 melanoma.

Consider `CC(C)(C(=O)c1cccnc1)c1cccnc1`, for which the growth is 107% and 133% with NCI-H23 lung; 96.6% and 89.7% in the test with NCI-H226 lung; 92% and 103% with NCI-H322M lung; 109% and 103% in the test on HOP-62 NSCLC; 103% and 101% with NCI-H460 lung; 89.3% in the test with HOP-92 NSCLC. For the same compound, the growth in the test with NCI-H522 lung is 93.5% and 100%; in the test with A549/ATCC NSCLC, 86.5% and 108%; in the test with 786-0 renal it was 103% and 99.5%; with COLO 205 colon, 113% and 117%; with DU-145 prostate it was 112% and 114%; in the test with K-562 leukemia it was 104% and 115%. In addition, the growth is 96.3% and 125% in the test with MALME-3M melanoma; 96.4% and 119% in the test with MDA-MB-231 breast; 105% and 119% in the test on RXF 393 renal; 107% and 106% with SF-268 CNS; 95.7% and 124% in the test with SF-295 CNS; 99.5% and 95.9% with SF-539 CNS. For the same compound, the growth in the test with UACC-257 melanoma was 97.3% and 115%; in the test on M14 melanoma, 101% and 92.2%.

Regarding `O=C1CCC(=O)N1CC1CC2CCC1C2` (stereo not given), the growth with NCI-H23 lung was 92.7% and 102%; in the test with NCI-H226 lung, 95.9% and 92.2%; in the test with NCI-H322M lung, 104% and 80.5%; in the test with HOP-62 NSCLC it was 96.2% and 86.7%; in the test with NCI-H460 lung it was 107% and 102%; in the test with HOP-92 NSCLC, 99.9% and 101%. Besides, the growth in the test on NCI-H522 lung is 91.8% and 95.2%; in the test on A549/ATCC NSCLC, 111% and 99.1%; in the test with 786-0 renal it was 98.5% and 97.6%; in the test with COLO 205 colon, 117% and 92.5%; in the test on DU-145 prostate it was 127% and 98.7%; in the test on K-562 leukemia it was 71.2% and 94.1%. In addition, the growth in the test with MALME-3M melanoma was 98.1% and 87.7%; with MDA-MB-231 breast it was 98.8%; in the test on RXF 393 renal, 105% and 106%; in the test on SF-268 CNS, 100% and 95.2%; in the test on SF-295 CNS, 83.4% and 90.2%; with SF-539 CNS, 101% and 87.8%. The growth in the test on UACC-257 melanoma was 104% and 83.5%; in the test with M14 melanoma it was 103% and 95.6%.

For `CCCC(=O)Oc1ccc2ccccc2c1`, the growth in the test with NCI-H23 lung is 98.7%; in the test with NCI-H226 lung it was 103%; in the test on NCI-H322M lung it was 109%; in the test on HOP-62 NSCLC, 89.9%; in the test with NCI-H460 lung, 98%; with HOP-92 NSCLC it was 89.5%. Further, the growth was 96.8% in the test with NCI-H522 lung; 97.3% in the test on A549/ATCC NSCLC; 101% in the test with 786-0 renal; 99.2% in the test on COLO 205 colon; 111% in the test with DU-145 prostate; 95.7% in the test with K-562 leukemia. The growth is 111% in the test with MALME-3M melanoma; 95.8% with MDA-MB-231 breast; 112% with RXF 393 renal; 105% in the test on SF-268 CNS; 96.7% in the test on SF-295 CNS; 98.3% in the test with SF-539 CNS. Besides, the growth is 90.8% with UACC-257 melanoma and 97.5% in the test with M14 melanoma.

As for `C#CCOC(=O)C(N)CS` (stereo not given), the growth is 109% in the test on NCI-H23 lung; 99.9% in the test on NCI-H226 lung; 97.6% with NCI-H322M lung; 93.2% in the test with HOP-62 NSCLC; 103% in the test on NCI-H460 lung; 93.9% in the test with HOP-92 NSCLC. Also, the growth with NCI-H522 lung is 111%; with A549/ATCC NSCLC, 118%; with 786-0 renal, 106%; in the test with COLO 205 colon it was 106%; with DU-145 prostate, 113%; in the test with K-562 leukemia, 102%. Further, the growth in the test on MALME-3M melanoma was 96.6%; in the test with MDA-MB-231 breast it was 84.2%; in the test with RXF 393 renal, 106%; with SF-268 CNS it was 96.4%; in the test on SF-295 CNS it was 96.5%; in the test with SF-539 CNS, 86.6%. Further, the figures for the growth in the test on UACC-257 melanoma and with M14 melanoma were 107% and 97.1%, respectively.

In the case of `OCCCc1ccccc1`, the growth is 107% in the test with NCI-H23 lung; 99% in the test with NCI-H226 lung; 76.2% in the test on NCI-H322M lung; 101% with HOP-62 NSCLC; 112% in the test on NCI-H460 lung; 94.7% in the test with HOP-92 NSCLC. Also, the growth was 110% with NCI-H522 lung; 99.8% with A549/ATCC NSCLC; 110% with 786-0 renal; 94.1% in the test on COLO 205 colon; 118% in the test on DU-145 prostate; 121% with K-562 leukemia. In addition, the growth was 75.8% in the test with MALME-3M melanoma; 97.8% with MDA-MB-231 breast; 105% in the test with RXF 393 renal; 108% in the test on SF-268 CNS; 107% in the test with SF-295 CNS; 112% with SF-539 CNS. Further, the growth was 102% with UACC-257 melanoma and 100% in the test with M14 melanoma.

Regarding `Nc1[nH][nH]c(=O)c1N=Nc1ccccc1`, the growth in the test on NCI-H23 lung was 98.7% and 99%; with NCI-H226 lung, 106% and 91.8%; in the test with NCI-H322M lung, 129% and 102%; in the test on HOP-62 NSCLC it was 104% and 105%; with NCI-H460 lung, 99.8% and 117%; in the test with HOP-92 NSCLC it was 101%. For the same compound, the growth in the test on NCI-H522 lung was 88.9% and 79.1%; in the test with A549/ATCC NSCLC, 103% and 110%; in the test on 786-0 renal it was 113% and 109%; with COLO 205 colon it was 107% and 112%; with DU-145 prostate, 109% and 111%; with K-562 leukemia it was 137% and 92.5%. For the same compound, the growth is 128% and 115% in the test with MALME-3M melanoma; 93.8% and 119% with MDA-MB-231 breast; 123% and 107% with RXF 393 renal; 103% and 114% in the test on SF-268 CNS; 111% and 114% with SF-295 CNS; 102% and 106% in the test with SF-539 CNS. Further, the growth in the test on UACC-257 melanoma is 109%; in the test on M14 melanoma, 102% and 112%.
